Test results: the supplement of paper PMC11417369
± gives the standard deviation of the averaged measurements. In all, about 25,000 sequences were measured (“ln(normalized median fluorescence intensity)”: median about 8.9, highest 2% from about 10 on). This excerpt belongs to a sample that is enriched for the highest values.

What follows are sequences tested on PfAP2-LT AP2 domain (GST-tagged) (assay: gcPBM binding intensity (ln(normalized median fluorescence intensity)); higher = stronger DNA binding).
Method in brief: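 The highest Masliner-normalised natural-log median intensity across replicate spots of either probe orientation is reported as binding intensity. GST-tagged P. falciparum DNA-binding domains expressed in E. coli were applied for 1 h to an Agilent 4 × 180k array of primer-extended double-stranded 36-bp intergenic genomic probes plus negative controls, and bound protein was detected with Alexa488 anti-GST antibody and scanned at 488 nm.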

| Sequence | gcPBM binding intensity (ln) |
| --- | --- |
| AAAAAAAAAAAACACACACACACACCCATATACATA [CACACA_site2664] | 10.31 ± 0.085 |
| TATATATATATATATACACACACACCCATATATATA [CACACA_site8812] | 9.85 ± 0.18 |
| CCCACAGACGGACACACACACACACCGACACATATA [CACACA_site4356] | 10 ± 0.26 |
| ACCATACATACATACACACACACACCCATATATATA [CACACA_site2917] | 10.2 ± 0.26 |
| AATGTGCAAACAAACTGTACTTTTTTTTTTTTTTTT [XGTACX_site928] | 8.86 ± 0.26 |
| GAAATGGGTAAACATACACACACACCGATATATATA [CACACA_site8610] | 9.87 ± 0.23 |
| AAAAAAAAAAAAAATATATATATATATATATATATA [CACACA_negctrl_site540] | 10.1 ± 0.25 |
| ATTATGTGCCAATACACACACACATCTATATTTATA [CACACA_site6359] | 9.67 ± 0.18 |
| AAAAAAAAAAAAAAAAAAAAACACCCAAAAAAATAT [XGTACX_negctrl_site210] | 8.86 ± 0.44 |
| TGAACACCCACAAATACACACAAAAAAAATAAATAA [CACACA_site248] | 9.28 ± 0.51 |
| AACATAATAAAAAAACGTACATAATTTTATATACAT [XGTACX_site6602] | 8.87 ± 0.41 |
| TTATAATATATATGTGGTACTTATTTATTTATTTAT [XGTACX_site7572] | 8.72 ± 0.49 |
| TATAATGATGATGATAGTACGTATTAGTATAAAAAA [XGTACX_site9] | 8.81 ± 0.52 |
| TATATATACATATACACACACACACCGATATATATA [CACACA_site8706] | 9.9 ± 0.29 |
| AACATATAAAAATGTGCACACACACCCATATATATA [CACACA_site1525] | 9.79 ± 0.3 |
| TTTATTAATAATTATACACACATATAAAATGAATAA [CACACA_site1359] | 8.58 ± 0.51 |
| AAAAAAAAAAGACACACACACACACGGAGATATATA [CACACA_site6216] | 10.4 ± 0.19 |
| AGACAGCGCACAAACACACAAACACCCACCCACATA [CACACA_site451] | 10.1 ± 0.16 |
| TTTTCTTCATAAATGCTGCACTGGTTTAAGCATGAT | 8.6 ± 0.46 |
| AAAAAAAACATACATACACACACATAAATATATATA [CACACA_site8864] | 9.72 ± 0.23 |
| ATATATATATATTCCACACACACACCCAAAAAAAAA [CACACA_site3649] | 9.745 ± 0.05 |
| TTTAAATACAGACATACACACATACACCCACATATA [CACACA_site8078] | 9.61 ± 0.15 |
| ATTATATTAATATATATATATATATATATAATAATA [CACACA_negctrl_site437] | 8.69 ± 0.3 |

| Sequence | gcPBM binding intensity (ln) |
| --- | --- |
| ATAATGAAAAGGAACATACACACCCCATATAAATAT [CACACA_site3442] | 9.61 ± 0.12 |
| CACCCCCACAGACACACACACACACCCATATATATA [CACACA_site364] | 10.45 ± 0.042 |
| AATATGAACAGACACACACACACAAAAAAAAAAAAA [CACACA_site2012] | 9.9 ± 0.56 |
| ATAATACACAAGCACACACACACACGGATATTTATA [CACACA_site6714] | 10.4 ± 0.23 |
| ATTATATATATATATACACACACATATATATATATA [CACACA_site8373] | 9.47 ± 0.25 |
| TGAACACGCACAAATACACACAAAAAAAATAAATAA [CACACA_site6257] | 9.31 ± 0.49 |
| AAAATACATAAACACACACACACACCGATATATATA [CACACA_site9186] | 10.43 ± 0.092 |
| TGCAATTGTAAAGGCGCACACATATATATATATATA [CACACA_site4894] | 10.2 ± 0.13 |
| TACAGACAGAAATGCACACACATATTTATATTTATA [CACACA_site7139] | 9.35 ± 0.3 |
| ATACAAAAAGTAAAAAGTACTTAACTAAATATATAA [XGTACX_site2335] | 8.74 ± 0.56 |
| GATACAAAATGGGGAACACACACATATATATATATA [CACACA_site9278] | 10.1 ± 0.22 |
| ATAAGAAGAAGAAAAACACACATATGTAAATATATA [CACACA_site3138] | 9.09 ± 0.54 |
| CAAGCACACGGACACACACACACACGCGCACGCACA [CACACA_site6307] | 10.3 ± 0.28 |
| ACATAATTAACAAATACACACACACCCACCCACAAA [CACACA_site8069] | 10.3 ± 0.13 |
| CATACACCCAGACACACACACATATATATATATATA [CACACA_site634] | 10.3 ± 0.17 |
| AAGGATCACCCACAAACACACATATATATATATATA [CACACA_site559] | 10.2 ± 0.28 |
| TGTAATAAATAGTACACACACACATATTTATATATC [CACACA_site6770] | 9.72 ± 0.23 |
| ATACGAAGTACGTACACACACTTATATGTTACTAAA [CACACA_site7812] | 9.26 ± 0.33 |
| ACATCAAGCGGACACACACACACACCGACAGACACA [CACACA_site4361] | 10.2 ± 0.33 |
| ATGTTACACCGACACACACACATAAAAAAACAAAAA [CACACA_site5750] | 9.61 ± 0.42 |
| TAATATAAAGAAAAGGAACACACAAATATATATATA [CACACA_site8049] | 9.04 ± 0.38 |
| ATTCTTTACTCATAAAATTATATTATATAAACTTTT [XGTACX_negctrl_site554] | 8.45 ± 0.52 |
